Assay results published in PubChem BioAssay (NCI).
This is part of a sample that, as a whole, favours compounds with a hit. Of some 83,000 tested, about 20% had one in any assay.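 Results are percent growth after 48 hours of single-concentration exposure. 100 means growth as in untreated cells, lower positive values show inhibition; negative values down to -100 show cell death.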 Active and inactive are the calls of the source.

test system: T-47D breast; experiment: NCI-60 one-dose screen, 48 h (100 = growth as untreated, 0 = no growth, -100 = all killed); conditions: 10 µM unless noted
Experimental: Growth inhibition of the T-47D human tumor cell line is measured as a screen for anti-cancer activity. Cells are grown in 96 well plates and exposed to the test compound for 48 hours. Compounds are tested at a single concentration, which is 10^-5 M for most compounds. The reported endpoint is percent growth (GI% or GIPRCNT), where numbers from 0 - 100% represent growth inhibition, and numbers from -100% - 0 represent cell death. For example, a value of 40 represents 60% growth inhibition. A value of 0 means no net growth occurred over the course of the experiment. A value of -40 indicates 40% of cells at the beginning of the experiment died by the end of the experiment. A value of -100 means all cells are dead at the end of the experiment.
NCI-60 Human Tumor Cell Lines Screen was performed using the standard one-dose NCI protocol, which is described in more detail at https://dtp.cancer.gov/discovery_development/nci-60/default.htm.
Compounds with GIPRCNT values below 10 were considered active. Activity score was based on GIPRCNT using the following formula: […]
Score is 0 for GIPRCNT values of 100 or above, 50 for GIPRCNT values of 0, and 100 for GIPRCNT values of -100.

Row | Compound | growth
1 | Oc1ccc([S+](c2ccc(O)cc2)c2ccc(O)cc2)cc1 | 107% (inactive)
2 | N=C(N)c1ccc(-c2ccc(-c3ccc(Cl)cc3)s2)s1 | -31.7% (active)
3 | Br/C(=N\Nc1nn[nH]n1)c1ccccc1 | 101% (inactive)
4 | CNCCCNCCCCNCCCN1C(=O)c2ccc3c4c(ccc(c24)C1=O)C(=O)N(CCCNCc1ccccc1OC)C3=O | 8.96% (active)
5 | CCn1cnc(C[C@H](NC(=O)[C@@H](NC(=O)Nc2cc(C(F)(F)F)cc(C(F)(F)F)c2)C(C)C)C(=O)OC)c1 | -77.8% [100 µM] (active)
6 | CCCCCCCCCCCCCCCCNC(=O)Nc1ccc(C)c(NC(=O)NCCCCCCCCCCCCCCCC)c1 | 104% (inactive)
7 | O=c1c2c(c3ccccc3n1-c1ccccc1)NC(=S)NC2c1ccccc1 (stereo not given) | 59.9% (inactive)
8 | C=C(C)C(C(=O)OCC)(C(=O)OCC)C(C)C | 124% (inactive)
9 | O=C(Nc1ccc(Cl)cn1)C1(c2ccccc2)CCCCC1 | 94.7% (inactive)
10 | CCOc1ccc(/C=N/NC(=O)c2cccc3ccccc23)cc1OCC | 86.1% (inactive)
11 | CCOc1ccccc1/C=N\N=C(N/N=C/c1ccccc1OCC)N/N=C/c1ccccc1OCC | 16.1% (inactive)
12 | COc1ccc(-c2nc(SCC(C)C)nc(Nc3ccc(C(=O)O)cc3)c2C#N)cc1 | 87.3% (inactive)
13 | CCOc1nc(-c2ccccc2)cc2c(O)c(C(=O)N/N=C/c3ccccc3O)[nH]c(=O)c12 | 94% (inactive)
14 | O=C1C(Br)=CC2C1C1C3CCC3C2(Br)C12OCCO2 (stereo not given) | 3.72% (active)
15 | Oc1ccccc1\C=N/N=C/C=C/c1ccccc1 | 76.9% (inactive)
16 | COc1cccc(NC(=O)NCCNc2nccc(-c3c(-c4ccc(F)cc4)nc4sccn34)n2)c1 | 71.8% (inactive)
17 | O=C(Nc1ccc(-n2cc(-c3ccncc3)c(-c3ccc(Cl)c(O)c3)n2)cc1)c1cc(C(F)(F)F)cc(C(F)(F)F)c1 | 47.9% (inactive)
18 | Cc1ccc(NCc2cn(-c3ccc(C(=O)O)cc3)nc2-c2ccc(C(=O)O)cc2)cc1 | 98.6% (inactive)
19 | CCOC(=O)C1=C(C(F)(F)F)NC(=O)NC1CN1C(=O)c2ccccc2C1=O (stereo not given) | 111% (inactive)
20 | NC(CSC(c1ccccc1)(c1ccccc1)c1ccccc1)C(=O)NCC(=O)O (stereo not given) | 96.1% (inactive)

Row | Compound | growth
21 | CC(=O)/C(=C/c1ccc(-c2ccccc2)cc1)C(=O)c1ccccc1 | 48.6% (inactive)
22 | Cc1sc(NC(=O)c2ccc(C(C)(C)C)cc2)c(C(=O)O)c1C | 87.5% (inactive)
23 | CCCCN(CCCC)CC(O)CN(CC)CC (stereo not given) | 97.6% (inactive)
24 | O=C1CCNC1 | 107% (inactive)
25 | CCOC(=O)C(C)C(C)(O)c1ccccc1 (stereo not given) | 97.3% (inactive)
26 | CCOC(=O)c1c(C)oc2ncnc(Nc3ccc(C(=O)NCCc4ccccc4)cc3)c12 | 65.1% (inactive)
27 | COc1cc2ncnc(-n3ncc4cc(NC(=O)Nc5ccccc5)ccc43)c2cc1OC | -7.28% (active)
28 | CC1(C)N=C(N)N=C(N)N1c1cccc(CCCCOc2ccccc2)c1 | 37.7% (inactive)
29 | NC(N)=N/N=C/c1cccc(Br)c1 | 86.8% (inactive)
30 | Cc1ccc(C(=O)C(Br)C(Br)c2ccccc2)cc1 (stereo not given) | 71.5% (inactive)
31 | Nc1cc(N)c2nc(-c3ccccc3)c(NCCc3ccc(Cl)c(Cl)c3)nc2c1 | -11.5% (active)
32 | CCC(C)[C@H](NC(=O)Nc1cc(C(F)(F)F)cc(C(F)(F)F)c1)C(=O)N[C@@H](Cc1cn(C)cn1)C(=O)OC (stereo not given in full) | -63.1% [100 µM] (active)
33 | N#Cc1ccc(OCc2nc(N)nc(N)c2-c2ccc(Cl)c(Cl)c2)cc1 | 82.2% (inactive)
34 | Cc1nc(NC(=O)NC2CCCCC2)sc1C(=O)NN | 112% (inactive)
35 | CNc1ccc(Nc2ccc(S(=O)(=O)O)cc2)c2c1C(=O)c1ccccc1C2=O | 110% (inactive)
36 | CC([C@H]1CC=C2C3CCC4=C[C@@H](N(C)C)CC[C@]4(C)C3CC[C@@]21C)N(C)C (stereo not given in full) | 29.1% (inactive)
37 | COC(=O)C(Cc1cnc[nH]1)N1CC(=O)N2[C@@H](c3ccccc3)SC[C@H]2C1=O (stereo not given in full) | 108% (inactive)
38 | CC1=C(C)C(=O)C(C(C)C2=C(C)C(=O)C(C)=C(C)C2=O)=C(C)C1=O | 91.6% (inactive)
39 | CCN(CC)c1ccc2nc3ccc(N=Nc4ccc(O)cc4)cc3[n+](-c3ccccc3)c2c1 | 32.7% (inactive)
40 | CCCC(CCC)Oc1ccc(CCCC2=C(O)c3ccccc3C(=O)C2=O)cc1 | 65.4% (inactive)
